The values that follow come from PubChem BioAssay AID1159580 (chemical genetic matrix, 2015).

This test can be described thus: chemical genetic growth profiling, strain panel (AID 1159580).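 Also: tested at 20 µM; growth read once vehicle control cultures reached saturation at 30 °C; 1 = growth at the plate median or of vehicle wells; lower values mean less growth of the strain.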 The settings on record: growth OD.
The mark [1] stands for this setting: S. cerevisiae deletion strains, locus YAL013W, strain DEP1, hits give low values.
Where [2] appears, read: S. cerevisiae deletion strains, locus YDR150W, strain NUM1, hits give low values.
Setting [3] is: S. cerevisiae deletion strains, locus YGR229C, strain SMI1, hits give low values.
Where [4] appears, read: S. cerevisiae deletion strains, locus YNL153C, strain GIM3, hits give low values.
Where [5] appears, read: S. cerevisiae deletion strains, locus YNL322C, strain KRE1, hits give low values.
Setting [6] is: S. cerevisiae deletion strains, locus YBR229C, strain ROT2, hits give low values.
Where [7] appears, read: S. cerevisiae deletion strains, locus YDL101C, strain DUN1, hits give low values.
Setting [8] is: S. cerevisiae deletion strains, locus YEL061C, strain CIN8, hits give low values.
[9] abbreviates: S. cerevisiae deletion strains, locus YGR078C, strain PAC10, hits give low values.
[10] abbreviates: S. cerevisiae deletion strains, locus YHR030C, strain SLT2, hits give low values.
The mark [11] stands for this setting: S. cerevisiae deletion strains, locus YHR087W, strain rtc3, hits give low values.
The mark [12] stands for this setting: S. cerevisiae deletion strains, locus YJR043C, strain POL32, hits give low values.
[13] abbreviates: S. cerevisiae deletion strains, locus YJR075W, strain HOC1, hits give low values.
Setting [14] is: S. cerevisiae deletion strains, locus YKL190W, strain CNB1, hits give low values.
The mark [15] stands for this setting: S. cerevisiae deletion strains, locus YLR039C, strain RIC1, hits give low values.
The mark [16] stands for this setting: S. cerevisiae deletion strains, locus YLR058C, strain SHM2 (second series), hits give low values.
The mark [17] stands for this setting: S. cerevisiae deletion strains, locus YLR085C, strain ARP6, hits give low values.
Setting [18] is: S. cerevisiae deletion strains, locus YLR262C, strain YPT6, hits give low values.
Setting [19] is: S. cerevisiae deletion strains, locus YML094W, strain GIM5, hits give low values.
[20] abbreviates: S. cerevisiae deletion strains, locus YMR219W, strain ESC1, hits give low values.
Setting [21] is: S. cerevisiae deletion strains, locus YMR263W, strain SAP30, hits give low values.
Where [22] appears, read: S. cerevisiae deletion strains, locus YMR307W, strain GAS1, hits give low values.
The mark [23] stands for this setting: S. cerevisiae deletion strains, locus YNL298W, strain CLA4 (second series), hits give low values.
[24] abbreviates: S. cerevisiae deletion strains, locus YNR030W, strain Alg12, hits give low values.
Where [25] appears, read: S. cerevisiae deletion strains, locus YPL055C, strain LGE1, hits give low values.
Where [26] appears, read: S. cerevisiae deletion strains, locus YPL241C, strain CIN2, hits give low values.
Where [27] appears, read: S. cerevisiae deletion strains, locus YPR135W, strain CTF4, hits give low values.
[28] abbreviates: S. cerevisiae strains, strain wild type, hits give low values.
Setting [29] is: S. cerevisiae deletion strains, locus YNL128W, strain TEP1, hits give low values.

SMILES strings stand for the structures. Out of some 5,500 compounds screened, about 2,000 (36%) were called active. Inconclusive results (about 18%) are left out. The list shows a part of the results. A number with no mark means an inactive call. Rule as the data show it: active = normalized growth mostly below about 0.91 (no sharp cut-off); inconclusive = no clear call, values can overlap the other calls; inactive = mostly above about 0.92.

With `Clc1ccc(N2CC3CCC(C2)N3)nn1`, the normalized growth was 1.04 under setting [1]; 1.01 (S. cerevisiae deletion strains, locus YAL040C, strain CLN3, hits give low values); 1.01 (S. cerevisiae deletion strains, locus YCL061C, strain MRC1 (second series), hits give low values); 1 under setting [2]; 1.01 (S. cerevisiae deletion strains, locus YDR363W, strain ESC2, hits give low values); 1 (S. cerevisiae deletion strains, locus YER002W, strain NOP16, hits give low values). The normalized growth runs as follows: under setting [3], 1.03; under setting [4], 1.01; (S. cerevisiae deletion strains, locus YNL175C, strain NOP13, hits give low values) 0.995; (S. cerevisiae deletion strains, locus YNL197C, strain WHI3, hits give low values) 1; (S. cerevisiae deletion strains, locus YNL224C, strain SQS1, hits give low values) 1; under setting [5], 1.04. The normalized growth (S. cerevisiae deletion strains, locus YOR083W, strain WHI5 (second series), hits give low values) is 0.959.

For `NC(=S)N/N=C\c1ccccc1`, the normalized growth by setting is: under setting [1], 0.991; under setting [6], 1.02; under setting [7], 0.987; under setting [2], 0.963; under setting [8], 0.902 (active); under setting [9], 1.02. For the same compound, the normalized growth under setting [10] was 0.823; the normalized growth under setting [11] was 1.06; the normalized growth under setting [12] is 1; the normalized growth under setting [13] was 1.04; the normalized growth under setting [14] was 0.973; the normalized growth under setting [15] is 1.13. Moreover, the normalized growth runs as follows: under setting [16], 1.01; under setting [17], 0.301 (active); under setting [18], 1.08; under setting [19], 0.872; under setting [20], 1; under setting [21], 0.982. The normalized growth is, setting by setting: under setting [22], 0.579 (active); under setting [4], 0.971; under setting [23], 0.836 (active); under setting [5], 1.03; under setting [24], 0.925; under setting [25], 0.872. In addition, the normalized growth by setting is: under setting [26], 0.983; under setting [27], 0.886; under setting [28], 0.974.

Consider `CCOC(=O)N/N=C\c1cccs1`, for which the normalized growth reads like this: under setting [1], 0.995; under setting [6], 1; under setting [7], 0.982; under setting [2], 0.996; under setting [8], 1; under setting [9], 1. Moreover, the normalized growth by setting is: under setting [10], 1.05; under setting [11], 0.992; under setting [12], 0.984; under setting [13], 0.972; under setting [14], 1.01; under setting [15], 1.07. Moreover, the normalized growth was 1.02 under setting [16]; 1.01 under setting [17]; 1.05 under setting [18]; 0.996 under setting [19]; 1 under setting [20]; 0.997 under setting [21]. The normalized growth reads like this: under setting [22], 1.02; under setting [29], 1; under setting [4], 0.996; under setting [23], 1.03; under setting [5], 1.01; under setting [24], 1. For the same compound, the normalized growth was 1.01 under setting [25], 0.993 under setting [26], 0.948 under setting [27] and 1.01 under setting [28].

For `NC(=S)N/N=C\c1cccs1`, the normalized growth is 0.984 under setting [1]; 0.96 under setting [6]; 0.979 under setting [7]; 0.962 under setting [2]; 0.945 under setting [8]; 0.98 under setting [9]. Moreover, the normalized growth under setting [3] is 1.01; the normalized growth under setting [10] is 0.992; the normalized growth under setting [11] was 1.02; the normalized growth under setting [12] was 0.973; the normalized growth under setting [13] was 0.829 (active); the normalized growth under setting [14] is 1. The normalized growth under setting [15] is 1.11; the normalized growth under setting [16] was 1; the normalized growth under setting [17] was 0.562 (active); the normalized growth under setting [18] is 1.08; the normalized growth under setting [19] was 0.92; the normalized growth under setting [20] is 0.873 (active). Moreover, the normalized growth under setting [21] is 0.997; the normalized growth under setting [29] was 1; the normalized growth under setting [4] is 0.898 (active); the normalized growth under setting [23] was 0.955; the normalized growth under setting [5] was 1.02; the normalized growth under setting [24] was 0.737 (active). Moreover, the normalized growth reads like this: under setting [25], 0.915; under setting [26], 1.06; under setting [27], 1.02; under setting [28], 1.
